Bioassay records deposited in PubChem BioAssay by Johns Hopkins Ion Channel Center.
Shown are actives, neighbours in structure and some others; about 3.5% of the full set was active somewhere.
KCNK9 block: inhibitors of human KCNK9 two-pore domain potassium channel | HEK293 KCNK9, FluxOR thallium flux fluorescence; active compounds read low | Q9NPC2 | B-score at 10 µM | actives 1.2% (n = 310,000);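 active = ratio B-score over 3 SD below the library mean, with starting fluorescence within 5 SD of its mean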;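 also: negative B-score means less thallium flux so channel inhibition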
KCNK3 block: human KCNK3 channel inhibition, primary screen | B-score at 10 µM | O14649 | CHO-KCNK3 thallium flux, FluxOR fluorescence; active compounds read low | actives 0.84% (n = 340,000);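 active = B-score under library mean minus 4 SD, starting fluorescence ratio at most library mean plus 5 SD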;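 also: more negative B-score means stronger inhibition of thallium flux through KCNK3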
ANO1 activ: activates or potentiates the mouse TMEM16A chloride channel. Q8BHY3. HEK293 TMEM16A/YFP-H148Q/I152L, iodide quench fluorescence; active compounds read low. B-score at 10 µM. actives 0.3% (n = 340,000). AID 623877;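 active = fluorescence-ratio B-score plate-corrected deviation score at least 3 library SD below zero, with starting fluorescence score within 5 deviations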;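 also: channel opened by trigger with iodide after compound preincubation; score built on the fluorescence ratio of max minus min over baseline; more negative score means more quench and so TMEM16A activation or potentiation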
Kir21 block: blocks the mouse Kir2.1 inward-rectifier potassium channel; P35561; HEK293-Kir2.1, FluxOR thallium flux fluorescence; active compounds read low; B-score at 10 µM; actives 0.85% (n = 310,000);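 active = fluorescence ratio B-score at or below minus 3 SD of library scores, with starting-brightness B-score within 2 SD, cut at about -4.2 in these data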;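 also: channel flux triggered by added potassium and thallium sulfate stimulus; B-score of peak minus minimum fluorescence over baseline after thallium stimulus; more negative B-score means stronger Kir2.1 block with less thallium influx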
ANO1 block: inhibitors of mouse TMEM16A calcium-activated chloride channel; Q8BHY3; HEK293 TMEM16A/YFP iodide influx fluorescence, ionomycin; normalized B-score (activity score, 25-100; higher = stronger inhibition) at 10 µM; actives 1.2% (n = 310,000);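 active = ratio plate-corrected score three or more library SD toward inhibition, starting fluorescence score within five deviations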;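 also: score derived from kinetic fluorescence span divided by baseline fluorescence per well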
TMEM16A reconf: re-confirmation of mouse TMEM16A chloride channel inhibitors; shares compounds with ANO1 block; HEK293 TMEM16A/YFP-H148Q, iodide quench fluorescence; ionomycin added to raise cell calcium; inhibition, % at 10 µM; actives 39% (n = 2,300); AID 652189;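 active = mean duplicate percent inhibition, scaled so buffer wells are 0 and the reference blocker 100, over three buffer SD above buffer mean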
TMEM16A Ca cntr: counter-screen for TMEM16A inhibitors: effect on calcium mobilization; TMEM16A/YFP HEK293, Fluo4 calcium mobilization; calcium response (% of ionomycin), % at 10 µM; actives 2% (n = 2,300); shares compounds with ANO1 block;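 active = duplicate-averaged calcium signal over 20% of the ionomycin maximum, relative to buffer baseline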;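 also: each well's signal is peak minus trough fluorescence divided by its pre-addition baseline; 0% = buffer wells and 100% = ionomycin wells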
YFP-HEK293 quench: counter-screen for TMEM16A inhibitors: effect in parental YFP-HEK293 cells; shares compounds with ANO1 block; iodide YFP quench, ionomycin; YFP ratio F(max-min)/F0 at 10 µM; 2,300 tested, under 10 active;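 active = yellow fluorescent protein signal ratio exceeding the buffer control mean by over 5 SD of those controls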;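 also: ratio is mean of duplicate wells from kinetic YFP trace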
ClC-1 inh: selectivity of TMEM16A inhibitors: inhibition of rat ClC-1 chloride channel; ratio percent, % at 10 µM; CHO ClC-1-YFP, iodide influx fluorescence quench; iodide control reads 0, buffer control 100; 2,300 tested, under 10 active; shares compounds with ANO1 block;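 active = duplicate-mean ratio percent above the mean of iodide-only control wells, which defines zero, plus 5 of their SD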;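 also: higher percent means stronger block of ClC-1 iodide influx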
* hit, by the source's call; i = inactive; . = not tested or not shown.

SMILES | KCNK9 block | KCNK3 block | ANO1 activ | Kir21 block | ANO1 block | TMEM16A reconf | TMEM16A Ca cntr | YFP-HEK293 quench | ClC-1 inh
CN(C)CCSCc1nnc2n1-c1ccc(Cl)cc1C(c1ccccc1Cl)=NC2 | i | i | i | -0.4 | i | . | . | . | .
O=[N+]([O-])c1cccc(NP(=O)(N2CC2)N2CC2)c1 | . | i | i | . | . | . | . | . | .
CN1OCC2Cn3c(nc4ccccc43)C21 (configuration not stated) | . | i | i | . | i | . | . | . | .
COc1c(C)cc(C(=O)C2CCCN(Cc3ccccn3)C2)cc1C (configuration not stated) | i | i | i | 0.15 | i | . | . | . | .
O=C(Oc1c(Cl)cc(Cl)c2ccccc12)N1CCCCC1 | i | i | i | 0.08 | 100* | i | i | -1.04 | -10.5
CCCCn1c(O)c(C(C)=NCCN2CCCCC2)c(=O)[nH]c1=O | i | i | i | 0 | i | i | i | -0.958 | 1.0
CCOC(=O)C1(CCc2ccccc2)CCN(C(C)CSC)CC1 (configuration not stated) | i | i | i | 0.69 | i | . | . | . | .
CC(C)CN(CC(C)C)C(=O)C1C2c3ccccc3C(c3ccccc32)C1C(=O)O (configuration not stated) | . | i | i | . | . | . | . | . | .
CCOC(=O)c1c(-c2ccc(OC)cc2)oc2ccc(OC(=O)N(C)C)cc12 | i | i | i | 0.35 | 100* | i | i | -1.15 | -11.5
CCCCCCC(C)(C)c1ccc([C@@H]2C[C@H](O)CC[C@H]2CCCO)c(O)c1 | . | -10.8* | i | . | 100* | i | i | -1.09 | -6.5
CC(C)N1OC2CC1c1nc3ccccc3n1C2 (configuration not stated) | i | i | i | -1.86 | 25* | i | i | -1.07 | -18.5
O=C(NC1CCCCC1)N1Cc2ccccc2-n2nncc2C1 | . | i | . | . | . | . | . | . | .
Cc1ccc(N)c(C(=O)c2ccc(Br)cc2)c1 | i | i | i | -0.89 | 100* | i | i | -1.21 | -7.0
CC(=O)c1cn(Cc2ccc(F)cc2)c2ccccc12 | i | i | i | -1.31 | i | . | . | . | .
Cc1cc(OC(=O)c2ccco2)c2c3c(c(=O)oc2c1)CCCC3 | i | i | i | -2.29 | 100* | i | i | -1.04 | -9.5
CC(=O)OC1=CC[C@H]2[C@@H]3CC[C@H]4C[C@H](OC(C)=O)[C@@H](OC(C)=O)C[C@]4(C)[C@H]3CC[C@]12C | . | i | i | . | i | . | . | . | .
COc1ccc(OC)c(CC(=O)O)c1 | i | i | -4.87* | -0.82 | 25* | i | i | -1.03 | 6.0
CCOc1ccc(-n2c(O)c(/C=C3\C=Nc4ccccc43)c(=O)[nH]c2=O)cc1 | i | i | i | -0.54 | i | 22.0%* | 39.5%* | -0.824 | 3.5
Cc1oc2ccc(OC(=O)N(C)C)cc2c1C(=O)OC(C)C | i | i | i | 0.33 | i | . | . | . | .
CCCNC(=O)c1c(N)n(Cc2ccco2)c2nc3ccccc3nc12 | i | . | . | -0.58 | i | i | i | -1 | -6.0
Oc1c(Br)cc(-c2ccccc2)cc1Br | . | i | i | . | . | . | . | . | .
O=P(Nc1ccccc1)(Nc1ccccc1)Oc1cccc(Cl)c1 | i | i | i | -0.86 | i | . | . | . | .
